The list is not random: actives were taken first. Their share in the collection is about 10%.
JMJD2A Tudor inh: inhibitors of human JMJD2A Tudor domain; O75164; AlphaScreen JMJD2A-Tudor / H3K4me3 peptide binding; Potency, µM (titrated, usually from 114 µM), hits mostly inhibitors; 4.4% of 390,000 active; AID 504339; note: nearly all actives have a fitted effect of over 50% in size
G9a block: blocks human histone lysine methyltransferase G9a. Q96KQ7. G9a H3K9 monomethylation, AlphaScreen, 2 h. Potency, µM (titrated, usually from 102 µM), actives largely listed as inhibitors. 8.8% of 350,000 active. AID 504332; note: nearly all actives have a fitted effect of over 75% in size
Target sequence (Q96KQ7 913-1193 limits assumed): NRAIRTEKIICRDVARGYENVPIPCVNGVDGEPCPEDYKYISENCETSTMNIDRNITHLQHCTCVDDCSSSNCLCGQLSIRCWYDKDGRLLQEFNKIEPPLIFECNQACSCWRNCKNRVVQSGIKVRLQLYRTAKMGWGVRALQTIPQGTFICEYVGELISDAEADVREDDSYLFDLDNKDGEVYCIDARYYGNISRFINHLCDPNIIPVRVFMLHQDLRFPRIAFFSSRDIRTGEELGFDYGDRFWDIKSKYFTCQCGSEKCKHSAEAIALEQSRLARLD
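Methyltransferase reactions run at room temperature for 2 h (20 nM enzyme, 500 nM biotin-H3K9 peptide, 20 uM SAM) after a 15 min compound preincubation; product detected by AlphaScreen beads and anti-H3K9me1 antibody.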
BAZ2B block: inhibitors of human BAZ2B bromodomain | Potency, µM (series often up to 114 µM), usual class: inhibitors | AlphaScreen BAZ2B-H3K14Ac peptide displacement | 4.4% of 360,000 active; note: nearly all actives have a fitted effect of over 60% in size
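Compounds, titrated to a top concentration of 110 uM, were incubated 30 min at room temperature with preformed BAZ2B/acetyl-K14 H3 peptide complex (50 nM each). Proximity signal was measured by AlphaScreen after 20 min with beads.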
HP1b binding inh: inhibitors of HP1-beta chromodomain binding to methylated histone tails; AlphaScreen HP1-beta / biotin-H3K9me3 peptide binding; Potency, µM (titrated, usually from 114 µM), most hits filed as inhibitors; 0.56% of 390,000 active; note: nearly all actives have a fitted effect of over 70% in size
Target sequence (P83916 whole entry, looked up): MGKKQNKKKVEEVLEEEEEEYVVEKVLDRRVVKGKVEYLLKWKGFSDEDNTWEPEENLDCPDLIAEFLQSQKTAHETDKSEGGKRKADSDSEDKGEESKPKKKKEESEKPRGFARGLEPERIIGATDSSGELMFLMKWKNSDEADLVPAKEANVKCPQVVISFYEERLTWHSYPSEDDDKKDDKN
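Compound inhibition of the preformed complex between 50 nM HP1-beta and 50 nM biotinylated H3K9me3 peptide was read by AlphaScreen. Buffer was PBS pH 7.4 with 0.01% Tween-20. Incubations ran 30 min at room temperature, with 10 ug/mL donor/acceptor beads.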
CtBP-E1A inh: blocks the CtBP interaction with E1A | AID 651724 | 0.49% of 340,000 active | activity change, % (no concentration beside the values) | AlphaScreen GST-E1A/His-CtBP binding, 1536-well; stronger effect = lower value; in the data active = activity change below about -65%; inconclusive = mostly about -30% to -63%
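Steps: dispense buffer (Tris pH 8.0, NaCl 300 mM, TCEP 1 mM, BSA, Tween 20); add 5X protein mix (GST-E1A, His-CtBP, 125 nM each); pin 23 nL compound; 2 h at 37 °C, dark; add 5X beads (50 ug/mL); 1 h; read.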
Six1-Eya2 inh: blocks human Six1 binding to Eya2. AlphaScreen GST-Six1/His-Eya2 binding, biochemical; stronger effect = lower value. activity change, % (concentration not given with the values). 0.56% of 360,000 active. AID 651725; in the data active = activity change below about -65%; inconclusive = mostly about -30% to -63%
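AlphaScreen luminescence read after one hour at 37 °C in darkness. Pin-transferred compounds met GST-Six1 and His-Eya2 protein (5X stock 250 nM/500 nM) plus glutathione donor and Ni-chelate acceptor beads (5X, 50 ug/mL).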
Numbers stand for hits; ! = not confirmed by another sample; [ ] = another dose, or the depositor's remark. Unless noted, calls come from the whole dose curve; as a rule, active = well fitted inhibition curve with a large enough effect; inconclusive = small, poorly fitted or top-dose-only effect; inactive = no such curve, though single readings can be large or run the other way.

What do the screens show for `COc1ccc(-n2nc(C(=O)NCC(=O)NCCCN3CCCCCC3)c3ccccc3c2=O)cc1Cl`?
JMJD2A Tudor inh: inactive; G9a block: 25.1µM; BAZ2B block: inactive; HP1b binding inh: inactive; CtBP-E1A inh: inactive; Six1-Eya2 inh: inactive

What do the screens show for `COCCCNCCOCCOc1ccccc1-c1ccccc1`?
JMJD2A Tudor inh: 2.51µM; G9a block: inconclusive; BAZ2B block: 50.1µM; HP1b binding inh: inconclusive; CtBP-E1A inh: inactive; Six1-Eya2 inh: inactive

Results for COc1ccc(NC2=C(c3ccc(C(F)(F)F)cc3)C(=O)c3ccccc32)cc1 ?
JMJD2A Tudor inh: inactive; G9a block: inactive; BAZ2B block: inactive; HP1b binding inh: inactive

Results for O=C1/C(=C/c2ccccc2O)SC(=S)N1Cc1cccnc1 ?
JMJD2A Tudor inh: inactive; G9a block: inconclusive; BAZ2B block: inactive; HP1b binding inh: inactive; CtBP-E1A inh: inactive; Six1-Eya2 inh: inactive

How did COc1ccccc1N1CCN(C(=O)c2ccc(CN3CCc4ccccc4C3)cc2)CC1 do in these assays?
JMJD2A Tudor inh: inconclusive; G9a block: inactive; BAZ2B block: inactive; HP1b binding inh: inactive; CtBP-E1A inh: inactive; Six1-Eya2 inh: inactive

What do the screens show for `CCCCN1C(=O)CC(Sc2ncccc2C(=O)O)C1=O` (stereo not drawn)?
JMJD2A Tudor inh: inactive; G9a block: inactive; BAZ2B block: inactive; HP1b binding inh: inactive; CtBP-E1A inh: inactive; Six1-Eya2 inh: inactive

What do the screens show for `O=P(O)(O)OC[C@H]1O[C@](O)(COP(=O)(O)O)[C@@H](O)[C@@H]1O`?
G9a block: inactive[12.7 µM]

Results for COc1ccc(-c2csc(Cc3nnc(N4CCOCC4)n3-c3ccccc3)n2)cc1OC ?
JMJD2A Tudor inh: 63µM; G9a block: inconclusive; BAZ2B block: inconclusive; HP1b binding inh: inactive; CtBP-E1A inh: inactive; Six1-Eya2 inh: inactive

How did O=[N+]([O-])c1cccc(-c2cc3ccccc3[nH]2)c1 do in these assays?
JMJD2A Tudor inh: inactive; G9a block: inactive; BAZ2B block: inactive; HP1b binding inh: inactive; CtBP-E1A inh: inactive; Six1-Eya2 inh: inactive

What do the screens show for `Cc1onc(-c2cccc(Cl)c2Cl)c1C(=O)O/N=C(\N)c1ccc([N+](=O)[O-])o1`?
JMJD2A Tudor inh: inconclusive; G9a block: 35.5µM; BAZ2B block: inconclusive; HP1b binding inh: inactive; CtBP-E1A inh: inactive; Six1-Eya2 inh: inactive

What do the screens show for `CCOc1cc(N2CCOCC2)c(OCC)cc1NC(C)C(=O)N1CCC(C)CC1` (stereo not drawn)?
JMJD2A Tudor inh: inconclusive; G9a block: 39.8µM; BAZ2B block: inactive; HP1b binding inh: inactive; CtBP-E1A inh: inactive; Six1-Eya2 inh: inactive

Results for Cc1cc(C)c(S(=O)(=O)N2CCOC2CNC(=O)C(=O)NCCc2ccc(S(N)(=O)=O)cc2)c(C)c1 (stereo not drawn) ?
JMJD2A Tudor inh: inactive; G9a block: inactive; BAZ2B block: inactive; HP1b binding inh: inactive; CtBP-E1A inh: inactive; Six1-Eya2 inh: inactive

Results for COc1ccc(Cl)cc1S(=O)(=O)n1ccnc1C(C)C ?
JMJD2A Tudor inh: inactive; G9a block: 50µM; BAZ2B block: inactive; HP1b binding inh: inactive; CtBP-E1A inh: inactive; Six1-Eya2 inh: inactive

What do the screens show for `CCOC(=O)c1c(CN2CCOCC2)n(-c2ccccc2)c2cc(Br)c(O)c(CN(C)C)c12`?
JMJD2A Tudor inh: inconclusive; G9a block: inconclusive; BAZ2B block: inactive; HP1b binding inh: inactive; CtBP-E1A inh: inactive; Six1-Eya2 inh: inactive

What do the screens show for `O=C(NNc1ccc([N+](=O)[O-])cc1)C1C2CCCCC21` (stereo not drawn)?
JMJD2A Tudor inh: inactive; G9a block: 89µM; BAZ2B block: inactive; HP1b binding inh: inactive; CtBP-E1A inh: inactive; Six1-Eya2 inh: inactive

Results for COc1ccccc1C1=Nn2c(nc3sc(C(=O)Nc4ccccc4Cl)c(C)c3c2=O)SC1 ?
JMJD2A Tudor inh: inactive; G9a block: inactive; BAZ2B block: inconclusive; HP1b binding inh: inactive

What do the screens show for `CCC(C(=O)NCc1ccccc1OC)n1nc(C)n2c(cc3sccc32)c1=O` (stereo not drawn)?
JMJD2A Tudor inh: inactive; G9a block: inactive; BAZ2B block: inactive; HP1b binding inh: inactive

What do the screens show for `CC(C)c1ccc(CNc2nc(-c3ccco3)nn2S(=O)(=O)c2ccc(F)cc2)cc1`?
JMJD2A Tudor inh: inactive; G9a block: inactive; BAZ2B block: inactive; HP1b binding inh: inactive

How did C=CCn1c(C(c2ccccc2)c2ccccc2)n[nH]c1=S do in these assays?
JMJD2A Tudor inh: inactive; G9a block: 10µM; BAZ2B block: inactive; HP1b binding inh: inactive; CtBP-E1A inh: inactive; Six1-Eya2 inh: inactive

What do the screens show for `CSCc1c(C(=O)OCC(=O)c2ccc[nH]2)oc2ccccc12`?
JMJD2A Tudor inh: inactive; G9a block: 25.1µM; BAZ2B block: inactive; HP1b binding inh: inactive; CtBP-E1A inh: inactive; Six1-Eya2 inh: inactive

Results for O=C1c2ccccc2C(=O)N1c1cnc2ccccc2c1 ?
JMJD2A Tudor inh: inactive

What do the screens show for `COC(=O)c1sc(N2C(=O)C(O)=C(C(=O)c3ccc(C)o3)C2c2ccc(F)cc2)nc1C` (stereo not drawn)?
JMJD2A Tudor inh: inactive; G9a block: 13µM; BAZ2B block: inactive; HP1b binding inh: inactive; CtBP-E1A inh: inactive; Six1-Eya2 inh: inactive

Results for COc1ccccc1NS(=O)(=O)c1cc(NC(=O)CC(C)(C)C)ccc1N1CCOCC1 ?
JMJD2A Tudor inh: inactive[11.4 µM]; G9a block: inactive; BAZ2B block: inactive; HP1b binding inh: inactive; Six1-Eya2 inh: inactive

What do the screens show for `CCOc1ccc(OCC(=O)Nc2c(C(=O)Nc3ccc(C)cc3)oc3ccccc23)cc1`?
JMJD2A Tudor inh: inactive; G9a block: inactive; BAZ2B block: inactive; HP1b binding inh: inactive

How did O=C(c1ccccc1)[C@@H]1[C@@H]2C(=O)N(c3ccc(F)cc3)C(=O)[C@@H]2C2CCCN21 (stereo partly drawn) do in these assays?
JMJD2A Tudor inh: inconclusive; BAZ2B block: inactive; HP1b binding inh: inactive; Six1-Eya2 inh: inactive

Results for Cc1cc(C)n(CCc2nc(-c3ccc(C)o3)cs2)n1 ?
JMJD2A Tudor inh: 79µM; G9a block: inconclusive; BAZ2B block: inconclusive; HP1b binding inh: inconclusive; CtBP-E1A inh: inactive; Six1-Eya2 inh: inactive

Results for O=C(COc1ccc(Br)cc1Cl)Nc1ncn[nH]1 ?
JMJD2A Tudor inh: inactive; G9a block: inactive; BAZ2B block: inactive; HP1b binding inh: inactive

What do the screens show for `C[C@H]1CCC(=O)N([C@H](COc2ccccc2)Cc2ccccc2)CC1`?
JMJD2A Tudor inh: inactive; G9a block: 32µM; BAZ2B block: inactive; HP1b binding inh: inactive; CtBP-E1A inh: inactive; Six1-Eya2 inh: inactive

Results for Cc1cccc(Cn2c(COc3ccccc3)nc3ccccc32)c1 ?
JMJD2A Tudor inh: inactive; G9a block: inactive; BAZ2B block: inactive; HP1b binding inh: inactive
